Results on 35 compounds are retold here after PubChem BioAssay (EPA / NIEHS).

Molecules are shown by their SMILES. Inconclusive results are not listed. Calls of active or inactive are those of the source. How the source made its calls: active means hit-call score of the fitted dose curve at least 0.9, where 1 is the maximum; inconclusive means response in the unintended direction; inactive means score below 0.9.

Assay [1] in a line: ACEA_AR_agonist_AUC_viability: ACEA Biosciences xCELLigence Real-Time Cell Analysis on Androgen Receptor Agonism for Viability (AID 2283775).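 On AC50: viability read 80 hours after compound addition.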 The gist of the method: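 22Rv1 cells; impedance growth kinetics; 8-pt 1:4 dilutions from 100 uM top final, ≤0.5% DMSO; n = 2; 80 h read; AUC viability, loss-of-signal vs DMSO.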
A short description of assay [2]: ACEA_AR_antagonist_AUC_viability: ACEA Biosciences xCELLigence Real-Time Cell Analysis on Androgen Receptor Antagonism for Viability (AID 2283776).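 Further: 22Rv1 human prostate cancer cells growing on impedance electrode plates; area under impedance growth curve at 80 h after dosing as viability; hits lower the growth signal relative to DMSO meaning cytotoxicity.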 In outline:
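Impedance read-out (RT-CES): area under growth curve at 80 h post-dose, loss of signal scored vs DMSO baseline. 22Rv1 cells; 8-pt 1:4 series, top 100 uM final, ≤0.5% DMSO; biological duplicate.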

Assay [3] can be described thus: ACEA_ER_AUC_viability: ACEA Biosciences xCELLigence Real-Time Cell Analysis on Estrogen Receptor Agonism for Viability (AID 2283782).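 Further: hit means loss of impedance signal meaning reduced cell growth or viability.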 The gist of the method: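 Viability endpoint: reduced impedance area under the curve relative to DMSO, recorded by real-time electrode sensing over ~80 h of continuous exposure. Duplicate plates of T47D in hormone-depleted medium; eight concentrations, 1:4 dilutions, 100 uM maximum.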

Assay [4] is described as follows: STM_H9_NormalizedViability: Cytotoxicity Assessment at 120 hours in the Stemina devTOX quickPredict H9 human embryonic stem cell (hESC)-based Assay (AID 2283784). The gist of the method:
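Viability endpoint: background-corrected CellTiter-Fluor RFU expressed relative to the 0.1% DMSO mean on each plate. Undifferentiated H9 cells were treated with daily re-dosing and media change, and loss of signal was fitted.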

Assay [5] deals with AR (gene 367) (UniProt P10275). Put plainly: ACEA_AR_agonist_80hr: ACEA Biosciences xCELLigence Real-Time Cell Analysis on Androgen Receptor Agonism for Proliferation (AID 2283783).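 Further: hits increase impedance growth signal above DMSO baseline.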 The gist of the method:
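Eight concentrations, 1:4 serial dilution from a 100 uM final top, in biological duplicate. Impedance-based real-time growth of 22Rv1 cells after overnight baseline, recorded hourly and read at 80 hours. Controls: testosterone, MG132, assay media.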

Assay [6] concerns the target AR (gene 367) (UniProt P10275). The assay is described as follows: ACEA_AR_antagonist_80hr: ACEA Biosciences xCELLigence Real-Time Cell Analysis on Androgen Receptor Antagonism for Proliferation (AID 2283787).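 Further: 22Rv1 human prostate cancer cells with growth followed by electrical impedance; hits lower the impedance growth signal relative to DMSO.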 In outline:
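Impedance-based real-time growth of 22Rv1 prostate cells, read 80 h after dosing. Eight concentrations, 1:4 series, top 100 uM final (0.5% DMSO), n = 2; signal decrease scored against DMSO.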

Chain of AR (gene 367) (P10275 whole entry, looked up): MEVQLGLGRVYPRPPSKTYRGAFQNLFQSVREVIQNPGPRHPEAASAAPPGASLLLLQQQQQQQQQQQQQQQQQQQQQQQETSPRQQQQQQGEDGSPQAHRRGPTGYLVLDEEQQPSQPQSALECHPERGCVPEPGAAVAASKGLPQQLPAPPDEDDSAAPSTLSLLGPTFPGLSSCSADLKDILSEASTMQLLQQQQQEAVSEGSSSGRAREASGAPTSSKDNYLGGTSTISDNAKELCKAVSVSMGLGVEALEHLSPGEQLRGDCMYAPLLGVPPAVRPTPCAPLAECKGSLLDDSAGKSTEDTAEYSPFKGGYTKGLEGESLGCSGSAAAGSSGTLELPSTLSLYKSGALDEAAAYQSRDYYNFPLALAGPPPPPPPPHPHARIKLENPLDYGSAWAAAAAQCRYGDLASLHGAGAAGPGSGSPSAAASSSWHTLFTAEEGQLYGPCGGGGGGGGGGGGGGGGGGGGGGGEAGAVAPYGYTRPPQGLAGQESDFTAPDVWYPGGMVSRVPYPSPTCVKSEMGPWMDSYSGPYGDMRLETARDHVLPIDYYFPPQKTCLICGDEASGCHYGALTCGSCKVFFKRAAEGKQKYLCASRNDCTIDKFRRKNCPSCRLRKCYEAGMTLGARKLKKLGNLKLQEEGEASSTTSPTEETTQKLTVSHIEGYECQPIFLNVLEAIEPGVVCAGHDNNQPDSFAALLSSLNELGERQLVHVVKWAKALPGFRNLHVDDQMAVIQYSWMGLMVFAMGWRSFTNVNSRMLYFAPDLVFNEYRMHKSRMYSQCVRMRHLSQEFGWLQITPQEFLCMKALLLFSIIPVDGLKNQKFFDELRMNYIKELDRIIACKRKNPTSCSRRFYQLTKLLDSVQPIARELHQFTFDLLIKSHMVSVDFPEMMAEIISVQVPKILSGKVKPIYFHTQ

By AC50 is commonly meant the concentration giving half of the maximal activity seen. Take `O=[N+]([O-])c1cc(C(F)(F)F)c(Cl)c([N+](=O)[O-])c1Nc1ncc(C(F)(F)F)cc1Cl`: the AC50 was 8.38 µM (active) in assay [1], 10.6 µM (active) in assay [2], 3.24 µM (active) in assay [3] and 16.3 µM (active) in assay [4].

For `CCOP(=S)(OCC)SCCSCC`, the half-maximal activity concentration (AC50) in assay [1] is 78.1 µM (active); in assay [2], 80.6 µM (active). Besides, the outcome in assay [4] was inactive.

Regarding `C[Si](Cn1cncn1)(c1ccc(F)cc1)c1ccc(F)cc1`, the AC50 in assay [1] was 60.4 µM (active); in assay [2] it was 50 µM (active); in assay [3], 76.2 µM (active); in assay [4], 80.6 µM (active).

Turning to `FC(F)C(F)(F)OCC(Cn1cncn1)c1ccc(Cl)cc1Cl` (stereo not given), the concentration at half-maximal activity (AC50) is 66.4 µM (active) in assay [1], 60.5 µM (active) in assay [2] and 75.7 µM (active) in assay [3]. For the same compound, the result in assay [4] was inactive.

As for `CNC(=O)ON=C(SC)C(=O)N(C)C`, the result (in assay [1]; in assay [2]; with AR (gene 367) [5]; with AR (gene 367) [6]) was inactive. In addition, the AC50 in assay [3] is 65.5 µM (active).

For `CN(C)C(=O)Nc1cccc(C(F)(F)F)c1`, the compound was classed as inactive in assay [2], in assay [3] and in assay [4].

Take `COP(=O)(OC)OC(Br)C(Cl)(Cl)Br` (stereo not given): the AC50 in assay [1] is 75.1 µM (active); in assay [2] it was 61.3 µM (active); in assay [3], 30.7 µM (active); with AR (gene 367) [6] it was 69.5 µM (active). Moreover, the compound was called inactive with AR (gene 367) [5].

Take `CSc1nc(NC(C)C)nc(NC(C)C)n1`: the compound was classed as inactive in assay [1], in assay [2], in assay [3] and in assay [4].

With `COc1cccc(C(=O)NN(C(=O)c2cc(C)cc(C)c2)C(C)(C)C)c1C`, in assay [2], the AC50 was 76.4 µM (active). Also, the call in assay [3] was inactive.

Consider `CCCOc1nn(C(=O)NS(=O)(=O)c2ccccc2C(=O)OC)c(=O)n1C`, for which the call (in assay [1]; in assay [2]; in the assay with AR (gene 367) [5]; in the assay with AR (gene 367) [6]) was inactive.

As for `CN1COCN(Cc2cnc(Cl)s2)C1=N[N+](=O)[O-]`, the result in assay [2] was inactive.

`CCOP(=O)(OCC)Oc1cc(C)nc(C(C)C)n1`: the outcome in assay [2] and in assay [3] was inactive.

`CC(C)N(C(=O)SCC(Cl)=C(Cl)Cl)C(C)C`: the concentration at half-maximal activity (AC50) in assay [1] is 89.9 µM (active); in assay [2] it was 81 µM (active); in assay [3], 77.3 µM (active). Moreover, the result in assay [4] was inactive.

Turning to `Cc1nn(-c2cc(NS(C)(=O)=O)c(Cl)cc2Cl)c(=O)n1C(F)F`, the compound was called inactive (in assay [1]; in assay [2]; with AR (gene 367) [5]; in assay [4]).

With `CNc1cnn(-c2cccc(C(F)(F)F)c2)c(=O)c1Cl`, the result in assay [1], in assay [2] and in assay [4] was inactive.

Consider `CCCCOC(=O)c1ccccc1C(=O)O`, for which the compound was classed as inactive (in assay [1]; in assay [2]; in assay [3]; with AR (gene 367) [6]).

As to `C[N+]1(C)CCCCC1`, the outcome in assay [1], in assay [2] and in assay [4] was inactive.

Take `CNC(=O)Oc1cccc2c1OC(C)(C)O2`: the result in assay [1], in assay [2] and in assay [3] was inactive.

On to `CCc1cccc(CC)c1N(COC)C(=O)CCl`, for which the concentration at half-maximal activity (AC50) in assay [1] is 50 µM (active); in assay [2], 50 µM (active); with AR (gene 367) [6], 63.9 µM (active). In addition, in assay [3], the compound was classed as inactive.

As for `CCCCOC(=O)[C@@H](C)Oc1ccc(Oc2ccc(C#N)cc2F)cc1`, the half-maximal activity concentration (AC50) in assay [1] was 27.6 µM (active); in assay [2], 62.3 µM (active); in assay [4], 93.9 µM (active). Also, the result in assay [3] was inactive.

For `CC(Oc1cccc(Cl)c1)C(=O)O` (stereo not given), in assay [2], the result was inactive.

On to `Cc1ccn2nc(S(=O)(=O)Nc3c(F)cccc3F)nc2n1`, for which the result in assay [1], in assay [2] and in assay [4] was inactive.

For the compound `CC(C)[C@H](C(=O)O[C@H](C#N)c1cccc(Oc2ccccc2)c1)c1ccc(Cl)cc1`, in assay [1], the AC50 was 17.2 µM (active). In addition, the result in assay [4] was inactive.

`CC(C1CC1)C(O)(Cn1cncn1)c1ccc(Cl)cc1` (stereo not given): the half-maximal activity concentration (AC50) in assay [1] and in assay [2] was 49.8 µM (active) throughout. Further, the compound was called inactive in assay [3] and in assay [4].

Consider `O=C(O)c1cc(Oc2ccc(C(F)(F)F)cc2Cl)ccc1[N+](=O)[O-]`, for which the half-maximal activity concentration (AC50) in assay [1] was 50 µM (active). In addition, the result in assay [2] and in assay [3] was inactive.

In the case of `Nc1nc(N)nc(NC2CC2)n1`, the result in assay [2] and in assay [3] was inactive.

As for `CC1=NNC(=O)N(/N=C/c2cccnc2)C1`, the call in assay [1], in assay [2], in assay [3] and in assay [4] was inactive.

`COc1cc(OC)nc(Sc2cccc(Cl)c2C(=O)O)n1`: the compound was called inactive in assay [2].

As for `CCNc1nc(Cl)nc(NC(C)(C)C#N)n1`, the AC50 in assay [2] was 27 µM (active).

As for `CCOC(=O)COc1cc(-c2nn(C)c(OC(F)F)c2Cl)c(F)cc1Cl`, the outcome in assay [1] and in assay [3] was inactive. Also, the results for the half-maximal activity concentration (AC50) (in assay [2]; with AR (gene 367) [6]) were 16.6 µM (active) and 28.1 µM (active), respectively.

Regarding `CSc1nnc(C(C)(C)C)c(=O)n1N`, the result in assay [1], in assay [2], in assay [3] and in assay [4] was inactive.

Turning to `COc1ccc(C(=CC(=O)N2CCOCC2)c2ccc(Cl)cc2)cc1OC`, the call in assay [1] and in assay [3] was inactive. In addition, the values for the AC50 (in assay [2]; with AR (gene 367) [6]) were 15.2 µM (active) and 15.8 µM (active), respectively.

As for `CON=C(C(=O)OC)c1ccccc1CON=C(C)c1cccc(C(F)(F)F)c1`, the half-maximal activity concentration (AC50) in assay [1] was 26.4 µM (active); in assay [2] it was 14.5 µM (active); in assay [3] it was 90.5 µM (active). In addition, in assay [4], the result was inactive.

Turning to `CC(COc1ccc(Oc2ccccc2)cc1)Oc1ccccn1` (stereo not given), the half-maximal activity concentration (AC50) in assay [1] was 58.9 µM (active); in assay [2], 64.6 µM (active); in the assay with AR (gene 367) [6], 66.3 µM (active). The compound was classed as inactive in assay [3] and in assay [4].

`Nc1c(Cl)cc([N+](=O)[O-])cc1Cl`: the figures for the concentration at half-maximal activity (AC50) (in assay [1]; in assay [2]; with AR (gene 367) [6]) were 58.4 µM (active), 50 µM (active) and 50 µM (active), respectively.
